Rows were chosen to be rich in hits. Some 18% of all compounds tested hit in one or more screens of this group.
KAT2A inh – blocks human GCN5L2 histone acetyltransferase. Q92830. GCN5L2 HAT assay, ThioGlo1 CoA-SH fluorescence. Potency, µM (top dose mostly 58.9 µM), actives largely listed as inhibitors. hit rate 0.21% among 390,000. AID 504327
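qHTS, 1536-well. 20nM enzyme, pH 7.5 HEPES/EDTA/Tween-20 buffer; 15 min compound preinc., RT. Start: 75uM H3(1-25), 70uM AcCoA, 50uM ThioGlo1. Read Ex340/Em540 at t=0 (autofluorescence flag) and t=20 min.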
TDP1 block – TDP1 (human) enzyme inhibition. Q9NUW8. recombinant TDP1, AlphaScreen DNA substrate cleavage. Potency, µM (highest dose often 130 µM), hits mostly inhibitors. hit rate 0.28% among 350,000. AID 485290; further: nearly all actives have a fitted effect of over 40% in size
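Recombinant human Tdp1 (E. coli-expressed, 1 nM final) preincubated with compounds 15 min at room temperature, then 5'-biotin/3'-phosphotyrosine-FITC DNA substrate (15 nM final) added for 5 min. AlphaScreen beads (10 ug/ml final) added 10 min; cleavage lowers signal.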
VDR inh – blocks the human vitamin D receptor; P11473; VDR-SRC2-3 peptide fluorescence polarization, 2 h; Potency, µM, hits mostly inhibitors; hit rate 0.93% among 400,000; AID 504847
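Signal is fluorescence polarization, reporting how far test compounds block the interaction of VDR with the SRC2-3 coregulator peptide after a 2 h room-temperature incubation.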
PLK1 PBD inh – inhibitors of human PLK1 polo-box domain binding. P53350. Plk1 PBD binding of FITC phosphopeptide, fluorescence polarization. Potency, µM, actives largely listed as inhibitors. hit rate 2.8% among 360,000. AID 720504; further: series mostly up to about 57 µM; nearly all actives have a fitted effect of over 65% in size
DT40 TDP1 no CPT – qHTS for Inhibitors of human tyrosyl-DNA phosphodiesterase 1 (TDP1): qHTS in cells in absence of CPT | hit rate 15% among 420,000 | Potency, µM (doses to about 46.2 µM), usual class: inhibitors | DT40 Tdp1-/- hTDP1 cells, no CPT, ATP luminescence, 48 h; further: nearly all actives have a fitted effect of over 55% in size
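Stably hTDP1-transfected Tdp1-null chicken DT40 cells were treated with library compounds minus camptothecin and grown for at least 48 hr at 37 °C, after which cellular ATP was quantified by luminescence.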
TDP1 cell CPT – DT40-hTDP1 cell growth loss with CPT; chicken DT40 Tdp1-/-;hTDP1 cells + 20 nM CPT, ATP luminescence, 48 h; Potency, µM (top dose mostly 46.2 µM), hits mostly inhibitors; hit rate 12% among 420,000; further: nearly all actives have a fitted effect of over 55% in size
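Chicken DT40 Tdp1-/- cells complemented with human TDP1, 400 cells/well, exposed to compounds plus 20 nM camptothecin for at least 48 h at 37 C; viability read as ATP content by CellTiter-Glo luminescence.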
A number is an active result; ! = not confirmed by another sample; [ ] = dose if it differs, or a comment. The call rests on the fitted dose curve; in most records, active means well fitted curve in the direction sought with a large enough effect; inconclusive means small, poorly fitted or top-dose-only effect, or another doubt; inactive means no such curve, though single readings can be large; an effect the other way counts as inactive or inconclusive.

`COc1ccc(OC)c(CCNC(=O)CCc2cn(C)c3ccccc23)c1` gave KAT2A inh inactive, VDR inh inactive, PLK1 PBD inh inactive, DT40 TDP1 no CPT inconclusive and TDP1 cell CPT inactive.
For Cc1ccc(C(=O)CSc2nc3cc(C(=O)NC4CCCC4)ccc3c(=O)n2CC2CCCO2)cc1 (stereo not given) the results were KAT2A inh inactive, TDP1 block inactive, VDR inh inactive, DT40 TDP1 no CPT inactive and TDP1 cell CPT inactive.
`CCOC(=O)c1sc2nc(CC(=O)OC)nc(NCc3ccc(Cl)cc3)c2c1C` gave KAT2A inh inactive, TDP1 block inactive, VDR inh inactive, PLK1 PBD inh inactive, DT40 TDP1 no CPT 5.8µM and TDP1 cell CPT 4.1µM.
`O=C(c1csnn1)N1CCC[C@@]2(CCN(c3ccccn3)C2)C1` gave KAT2A inh inactive, VDR inh inactive, DT40 TDP1 no CPT inactive and TDP1 cell CPT inactive.
For CCN(CC)c1ccc(C=NNc2ccc([N+](=O)[O-])cn2)cc1 the results were VDR inh inactive, PLK1 PBD inh inactive, DT40 TDP1 no CPT inconclusive and TDP1 cell CPT 21µM.
COc1ccc(-n2c(NCCN(C)C)nc3sc4c(c3c2=O)CCCCC4)cc1 was read as KAT2A inh inactive, TDP1 block inactive, VDR inh inactive, PLK1 PBD inh inactive, DT40 TDP1 no CPT 16µM and TDP1 cell CPT inconclusive.
For CCOc1ccccc1CNS(=O)(=O)c1ccc2c(c1)C(C)(C)C(=O)N2C the results were KAT2A inh inactive, TDP1 block inactive, VDR inh inactive, PLK1 PBD inh inactive, DT40 TDP1 no CPT 23µM! and TDP1 cell CPT inconclusive.
For Cc1ccccc1NC(=S)N1CCN(c2ccccc2Cl)CC1 the results were KAT2A inh inactive, VDR inh inactive, PLK1 PBD inh inactive, DT40 TDP1 no CPT 12µM and TDP1 cell CPT 15µM.
Screening O=C(Nc1ccc(Cl)cc1F)c1cc(S(=O)(=O)N2CCCCC2)ccc1F returned KAT2A inh inactive, TDP1 block inactive, VDR inh inactive, PLK1 PBD inh inactive, DT40 TDP1 no CPT inactive and TDP1 cell CPT inactive.
For CC(C)CC(N)c1csc(Nc2ccc(C(=O)NCCO)cc2)n1 (stereo not given) the results were PLK1 PBD inh inactive, DT40 TDP1 no CPT inconclusive and TDP1 cell CPT inconclusive.
`CCCCCCCCN1C(=O)[C@H](CC(=O)NCCCOC)C[C@@]2(C(=O)OC)CC(C)(C)CC=C12` gave PLK1 PBD inh inactive, DT40 TDP1 no CPT 14.6µM and TDP1 cell CPT inconclusive.
`Cc1nn2c(=O)cc(COC(=O)c3cccc(NC(=O)COc4ccccc4C)c3)nc2s1` gave KAT2A inh inactive, TDP1 block inactive, VDR inh inactive, DT40 TDP1 no CPT 21µM and TDP1 cell CPT 18µM.
For COc1cc(C(=O)OCCCN2CCCN(CCCOC(=O)c3cc(OC)c(OC)c(OC)c3)CC2)cc(OC)c1OC the results were KAT2A inh inactive, TDP1 block inactive, VDR inh inactive, PLK1 PBD inh inactive, DT40 TDP1 no CPT 24µM and TDP1 cell CPT 17µM!.
For CC(C)NC(=S)N/N=C/c1cc(Br)ccc1O the results were KAT2A inh inactive, TDP1 block inactive, VDR inh inactive, PLK1 PBD inh inconclusive, DT40 TDP1 no CPT 4.6µM and TDP1 cell CPT 4.6µM.
For CN(C)c1ccc(CCc2ccnc3ccccc23)cc1 the results were DT40 TDP1 no CPT 14µM and TDP1 cell CPT 13µM.
Screening COc1ccc2nc(-c3ccco3)c(-c3ccco3)nc2c1 returned KAT2A inh inactive, VDR inh inconclusive, PLK1 PBD inh inconclusive, DT40 TDP1 no CPT inconclusive and TDP1 cell CPT 18µM.
For O=C1S/C(=C/c2ccccc2F)C(=O)N1CCN=C1NS(=O)(=O)c2ccccc21 the results were KAT2A inh inactive, TDP1 block inactive, VDR inh inactive, PLK1 PBD inh inactive, DT40 TDP1 no CPT inconclusive and TDP1 cell CPT 16µM.
`Cc1ccc2cc(C#N)c(NCCNC(=O)C3CC3)nc2c1C` gave KAT2A inh inactive, TDP1 block inactive, VDR inh inactive, PLK1 PBD inh inactive, DT40 TDP1 no CPT 7.3µM and TDP1 cell CPT 15µM.
Screening Cc1cccc(NC(=S)N2CCCCCC2)c1C returned KAT2A inh inactive, TDP1 block inactive, VDR inh inactive, PLK1 PBD inh inactive, DT40 TDP1 no CPT inconclusive and TDP1 cell CPT inconclusive.
CCCNC(=O)c1cc(C2CCCCN2S(=O)(=O)c2ccc(F)cc2F)on1 (stereo not given) was read as PLK1 PBD inh inactive, DT40 TDP1 no CPT inactive and TDP1 cell CPT inactive.
For S=C(Nc1ccccc1Cl)N1CCCC1 the results were KAT2A inh inactive, TDP1 block inactive, VDR inh inactive, PLK1 PBD inh inactive, DT40 TDP1 no CPT inactive and TDP1 cell CPT inactive.
`CCOc1cc(/C=N/NC(=O)c2cc(-c3cccnc3)nc3ccccc23)ccc1O` gave KAT2A inh inactive, TDP1 block inactive, VDR inh inactive, PLK1 PBD inh inactive, DT40 TDP1 no CPT 6.51µM and TDP1 cell CPT inactive.
For Cc1ccc2oc(/N=C(\N)NC(=O)C3CC3)nc2c1 the results were KAT2A inh inconclusive, TDP1 block inactive, VDR inh inactive, PLK1 PBD inh inactive, DT40 TDP1 no CPT 4.6µM and TDP1 cell CPT 9.2µM.
For COc1c(C)cc(C(O)c2ncc(-c3ccc4ccccc4c3)[nH]2)cc1C (stereo not given) the results were PLK1 PBD inh inactive, DT40 TDP1 no CPT inconclusive and TDP1 cell CPT inconclusive.
For COc1ccc2c(c1)OC(C)CN(CCC(=O)NCC1OCCc3ccccc31)C2 (stereo not given) the results were DT40 TDP1 no CPT inactive and TDP1 cell CPT inactive[9.04 µM].
Screening CCc1ccc(CN2CCC(C(=O)Nc3ccc(Oc4ccccc4)nc3)CC2)o1 returned KAT2A inh inactive, TDP1 block inactive, VDR inh inactive, PLK1 PBD inh inactive, DT40 TDP1 no CPT 23.1µM and TDP1 cell CPT 16.4µM.
